# Among all 52,000 compounds or so, about 4,300 (8.3%) were called active. Many of the other results were omitted from the sample, so actives are more common in it than they were. Unmarked numbers belong to inactive results. Rule as the data show it: active = survival mostly below about 52% (no sharp cut-off); inactive = mostly above about 56%.
# Test system: DeltatarO mutant
# Test: growth inhibition of S. aureus wild type versus tarO mutant, primary screen, teichoic acid synthesis inhibitors, RN4220, OD600 (AID 463173)
# Conditions: OD600, 18 h, hits give low values, screened at 18.75 µg/mL (by protocol)
row,SMILES,survival
1,Cc1ccc(-n2ncc(C(=O)NCc3ccccc3C)c2-n2cccc2)cc1,74%
2,Cc1ccc(CNC(=O)CCCc2nnc3n(CC(C)C)c(=O)c4sccc4n23)cc1,101%
3,CCc1ccc(OCC2c3cc(OC)c(OC)cc3CCN2C(=O)Cc2ccc(OC)c(OC)c2)cc1 (configuration not stated),76%
4,CCOC(=O)c1ccc(CN(Cc2ccc(Br)cc2)S(=O)(=O)c2cccc(Cl)c2C)cc1,84%
5,Cc1cc(=O)[nH]c2nnc(SCc3ccc(C(F)(F)F)cc3)n12,74%
6,N#C/C(=C\c1ccc(Cl)cc1)C(=O)NCC1CCCO1 (configuration not stated),44% (active)
7,Cc1ccc(NC(=O)/C(C#N)=C/c2cc(C)n(-c3ccc(F)cc3)c2C)cc1C,65%
8,CCOc1ccc(-c2nnc(Nc3ccc(S(N)(=O)=O)cc3)c3ccccc23)cc1,56%
9,COc1ccccc1CNC(=O)CCCn1c(=O)c2ccccc2n(Cc2ccc(C)cc2)c1=O,132%
10,CCCCC(=O)N1CCN(c2nc3c(C)c(C)ccc3s2)CC1,46% (active)
11,CCc1cccc(NC(=O)c2cc3c(s2)-c2ccccc2OC3)c1,83%
12,CCOc1ccc(NC(=O)NCCN2CCN(c3cccc(C)c3C)CC2)cc1,60%
13,CCOC(=O)C(Cc1c[nH]c2ccccc12)NC(=O)COc1ccc(Cl)c(C)c1 (configuration not stated),36% (active)
14,O=C(CSc1nccn1Cc1ccccc1)Nc1ccc2c(c1)OCCO2,71%
15,Cc1cc(S(=O)(=O)N2CCN(Cc3noc(CCC(=O)N4CCCCC4)n3)CC2)ccc1F,89%
16,COc1ccc(-c2cc(C(F)(F)F)nc(SCC(=O)NCCc3ccc(OC)c(OC)c3)n2)cc1,59%
17,COc1cccc(CNC(=O)c2cc3c(s2)-c2c(C)cccc2OC3)c1,68%
18,CC(=O)N1CCCc2cc(S(=O)(=O)N3CCC(C(=O)N(Cc4ccccc4)C(C)C)CC3)ccc21,76%
19,COc1cccc(CNC(=O)Cn2c(=O)n3nc(-c4cccc(F)c4)nc3c3ccccc32)c1,77%
20,N#Cc1ccc(NC(=O)c2cc(-c3cccc(Cl)c3)on2)cc1,71%
21,Cc1nc(N)sc1C(C)(C)C,86%

row,SMILES,survival
1,COc1ccc(NC(=O)CSc2c3c(nc4ccccc24)CCC3)c(OC)c1,110%
2,Cc1ccc(-n2nnnc2CNC(=O)C(C)C)cc1C,105%
3,CCCCN(C(=O)C1CCC1)c1nnc(-c2ccncc2)s1,96%
4,Cc1nc(-c2cccnc2)sc1CCNS(=O)(=O)c1ccc(F)cc1,75%
5,Cc1cccc(NC(=O)c2oc3ccccc3c2NC(=O)c2cc(=O)c3ccc(C)cc3o2)c1,28% (active)
6,CCN(C(=O)Cn1c(=O)oc2cc(Cl)ccc21)c1cccc(C(F)(F)F)c1,67%
7,C#CCn1c(COc2ccccc2C)nc2ccccc21,111%
8,CCc1ccccc1NC(=O)CN(c1ccc(OC)cc1)S(=O)(=O)c1c(C)n[nH]c1C,74%
9,Cc1cccc(Cc2c(C)nc3nc(SCC(=O)NCc4ccc(F)cc4)nn3c2C)c1,56%
10,COc1ccc(-c2nc(CSCC(=O)NCCc3ccccc3)c(C)o2)cc1,86%
11,COc1ccc(S(=O)(=O)NCCc2nnc3ccc(SCC(=O)Nc4cc(C)cc(C)c4)nn23)cc1,63% (active)
12,N#CC1=C2SCN(C3CCCCC3)CN2C(=O)CC1c1ccc(F)cc1 (configuration not stated),87%
13,CC(C)CC(=O)NCC1(N(C)C)CCCCC1,84%
14,CCC(CC)C(=O)Nc1ccccc1C(=O)OCc1cc(=O)n2nc(C3CCCCC3)sc2n1,92%
15,COc1ccc(CCNC(=O)C(=O)NCC(c2ccc3c(c2)OCO3)N2CCOCC2)cc1 (configuration not stated),32% (active)
16,CCOc1no[n+]([O-])c1-c1ccccc1,90%
17,C=CCn1c(NC)nc2c1c(=O)[nH]c(=O)n2C,105%
18,Cc1ccc(-n2ncc3c(NCCc4ccccc4)ncnc32)cc1,87%
19,O=C(CCSCCc1ccccn1)Nc1cc(F)ccc1F,79%
20,CC(C)n1c(SCc2ccccc2)nnc1C1CCCN(CC(N)=O)C1 (configuration not stated),96%
21,COc1ccc2c(c1)CCc1c(C(=O)Nc3c(C)nn(Cc4ccccc4)c3C)noc1-2,118%

row,SMILES,survival
1,CC1CCCN(Cc2nc3c(c(=O)n(C)c(=O)n3C)n2Cc2ccc(Cl)cc2)C1 (configuration not stated),90%
2,COC(=O)c1ccc(NC(=O)c2cc3cc(C)ccc3n2C)cc1,66%
3,O=C(Nc1ccccc1C(F)(F)F)c1ccncc1,91%
4,COc1ccc(OC)c(CC2C(=O)Nc3ccc(Br)cc32)c1 (configuration not stated),72%
5,CCN(CC)CCNC(=O)c1cn(CC)c2ccc(S(=O)(=O)N(C)C3CCCCC3)cc2c1=O,107%
6,COc1ccc2oc(=O)cc(CN3CCN(Cc4ccccc4)CC3)c2c1,83%
7,CCCCN1C(=O)c2[nH]nc(-c3ccccc3O)c2C1c1cc(Br)c(O)c(OC)c1 (configuration not stated),2% (active)
8,CC1CCc2c(sc3nnn(Cc4ccccc4Cl)c(=O)c23)C1 (configuration not stated),13% (active)
9,CCc1ccccc1NC(=O)Cc1c(C(=O)O)[nH]c2ccc(Cl)cc12,80%
10,CCS(=O)(=O)N1CCc2cc(C(=O)Nc3cccc(C)c3C)ccc21,80%
11,COc1ccccc1-c1cc(C(=O)Nc2cc(Cl)ccc2O)no1,52%
12,CCOC(=O)c1ccc(N2C(=O)c3n[nH]c(C)c3C2c2ccc(C(C)(C)C)cc2)cc1 (configuration not stated),87%
13,O=C(Nc1nnc(C(F)(F)F)s1)c1ccccc1,24% (active)
14,CCCCOc1ccc(CSCCN=C(N)N)cc1,1% (active)
15,CCOC(=O)c1cnc(NCc2ccccc2OC)c2ccccc12,89%
16,Cc1nn(-c2nc(-c3ccc(F)cc3)cc(C(F)(F)F)n2)c(C)c1Br,-2% (active)
17,CCOc1ccc(-n2cc(C(=O)Nc3ccccc3OCC)c3cc(OC)c(OC)cc3c2=O)cc1,61%
18,Cc1ccc(C(=O)Nc2ccc3nc(N4CCCCC4)cc(C)c3c2)cc1F,55%
19,CCc1nnc(NC(=O)c2nc(SCc3ccc(F)cc3)ncc2Cl)s1,29% (active)
20,CCc1ccc(NC(=O)CC2C(=O)OCCN2CC)cc1 (configuration not stated),5% (active)
